Where “and” joins values, the source holds several entries; their conditions need not be identical. Equal values may be shown once. Inconclusive results are not listed. A call without a number means that no potency is given here. A structure can be active in one record and inactive in another. Calls of active or inactive are those of the source. Unless noted, the call rests on the fitted dose curve; in most records, active means well fitted curve in the direction sought with a large enough effect in the repeat runs; inconclusive means weak or mixed curves; inactive means no such curve, though single readings can be large; an effect the other way counts as inactive or inconclusive.
Assays:
[1] = molecular target: Progesterone receptor (Homo sapiens) (UniProt P06401); test: qHTS assay to identify small molecule agonists of the progesterone receptor (PR) signaling pathway (AID 1346784; calls by dose curve; further: nearly all actives have a fitted effect of over 30% in size)
Method in brief: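 PR-UAS-bla HEK 293T cells carrying a UAS-driven beta-lactamase reporter were seeded in medium with 2% charcoal-stripped FBS, preincubated 6 hr at 37C, then exposed to compounds in DMSO for 16 hr; agonism was read by LiveBLAzer B/G FRET fluorescence.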

[2] = molecular target: Progesterone receptor (Homo sapiens) (UniProt P06401); test: qHTS assay to identify small molecule antagonists of the progesterone receptor (PR) signaling pathway (AID 1346795; active means well fitted inhibition curve with a large enough effect in the signal ratio in the repeat runs, not every such curve was filed as active; the % refers to the signal ratio; further: potency means the concentration at half of the fitted maximal effect)
Method in brief: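 PR-UAS-bla HEK293T cells carrying a UAS-driven beta-lactamase reporter were plated in medium with 2% charcoal-stripped FBS and rested 6 hr at 37C. Compounds were added with 1 nM R5020 (final) for 16 hr, then FRET substrate loaded 2 hr at room temperature.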

[3] = qHTS assay to identify small molecule antagonists of the progesterone receptor (PR) signaling pathway - cell viability counter screen (AID 1346798); further: series mostly up to about 92 µM; nearly all actives have a fitted effect of over 50% in size
Method in brief: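 PR-UAS-bla HEK293T cells in medium with 2% charcoal-stripped FBS were treated with compounds plus R5020 for 16 hr at 37C. Cell viability was then read by CellTiter-Glo luminescence after 30 min at room temperature in the same wells.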

[4] = qHTS assay to identify small molecule agonists of the progesterone receptor (PR) signaling pathway - cell viability counter screen (AID 1346799; calls by dose curve; further: nearly all actives have a fitted effect of over 45% in size)
Method in brief: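 PR-UAS-bla HEK293T cells, 3,000 per well in medium with 2% charcoal-stripped FBS, were preincubated 6 hr at 37C, then exposed to compounds for 16 hr; viability was read as CellTiter-Glo luminescence after 30 min at room temperature.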

[5] = qHTS assay to identify small molecule antagonists of the TGF-beta/Smad signaling pathway - cell viability counter screen (AID 1346824); further: nearly all actives have a fitted effect of over 50% in size
Method in brief: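 SBE-bla HEK 293T cells were plated overnight at 37 C, then given compounds in DMSO plus TGF-beta1 (added as 0.25 ng/mL solution) for 5 hr. After the bla read, CellTiter-Glo was added to the same wells and luminescence read after 30 min at room temperature.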

[6] = qHTS assay to identify small molecule agonists of the TGF-beta/Smad signaling pathway - cell viability counter screen (AID 1346829); further: top concentration of the series differs between compounds; nearly all actives have a fitted effect of over 45% in size
Method in brief: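 Luminescence from CellTiter-Glo, read after a 30 min room-temperature incubation, gives cell viability of SBE-bla HEK 293T cells treated 5 hr with compounds at 37 C.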

[7] = qHTS assay to identify small molecule agonists of the TGF-beta/Smad signaling pathway (AID 1346859; active means well fitted activation curve with a large enough effect in the signal ratio in the repeat runs, not every such curve was filed as active; the % refers to the signal ratio; further: series mostly up to about 77 µM)
Method in brief: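 HEK 293T cells stably carrying a beta-lactamase reporter driven by the Smad binding element were seeded overnight, exposed to DMSO-dissolved compounds for 5 hr at 37 C, 5% CO2, then loaded with FRET substrate for 2 hr at room temperature.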

[8] = molecular target: Thyrotropin-releasing hormone receptor (Homo sapiens) (UniProt P34981); test: qHTS assay to identify small molecule antagonists of the thyrotropin-releasing hormone receptor (TRHR) signaling pathway (AID 1346877; active means well fitted inhibition curve with a large enough effect in the repeat runs, not every such curve was filed as active; further: series mostly up to about 51 µM)
Method in brief: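 Antagonist mode: after a 5 min room-temperature compound exposure, cells were stimulated with 1 nM (final) TRH. Dye-loaded TRHR-HEK293 cells were used, and calcium-dependent fluorescence was followed for 3 min, with 15-point titrations run in triplicate.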

[9] = molecular target: Thyrotropin-releasing hormone receptor (Homo sapiens) (UniProt P34981); test: qHTS assay to identify small molecule agonists of the thyrotropin-releasing hormone receptor (TRHR) signaling pathway (AID 1346891; calls by dose curve; further: series mostly up to about 58 µM)
Method in brief: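 TRHR-expressing HEK293 cells were plated 18 h at 37 °C/5% CO2, loaded with calcium dye 2 h at 37 °C, then given compound in DMSO; fluorescence was read kinetically for 3 min at 1 s intervals.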

[10] = Human pregnane X receptor (PXR) small molecule agonists, qHTS cell viability counter screen (AID 1346977); further: nearly all actives have a fitted effect of over 50% in size
Method in brief: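 PXR-Luc HepG2 cells in medium with 5% charcoal-stripped FBS were pre-incubated 5hr, then exposed to compounds for 24hr at 37C. Viability was read in the same wells by CellTiter-Fluor fluorescence, reagent added after 23hr with a 1hr incubation.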

[11] = Caspase-3/7 induction in HepG2 cells by small molecules, qHTS assay (AID 1346978); further: nearly all actives have a fitted effect of over 15% in size
Method in brief: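 Wild-type HepG2 cells (2,000/well) were settled 5 h at 37 C, 5% CO2, then exposed to compounds in DMSO for 17 h. Caspase-3/7 activity was read by luminescence 30 min after adding Caspase-Glo 3/7 reagent at room temperature.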

[12] = Caspase-3/7 induction in CHO-K1 cells by small molecules, qHTS assay (AID 1346980); further: nearly all actives have a fitted effect of over 15% in size
Method in brief: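 Wild-type cells were seeded at 1,500 per well and settled 5 hr at 37 C, 5% CO2, then exposed to DMSO-dissolved compounds for 17 hr. Caspase-Glo 3/7 reagent was added, and luminescence was read after 30min at room temperature.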

[13] = Caspase-3/7 induction in HepG2 cells by small molecules, qHTS cell viability counter screen (AID 1346981); further: series mostly up to about 92 µM; nearly all actives have a fitted effect of over 30% in size
Method in brief: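 CellTiter-Fluor fluorescence measured viability in the same wells used for Caspase-Glo 3/7. HepG2 (wild type) at 2,000 cells/well were pre-incubated 5 hr, dosed, and given reagent at 16 hr, with 1 hr further at 37C.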

[14] = molecular target: Nuclear receptor subfamily 1 group I member 2 (Homo sapiens) (UniProt O75469); test: Human pregnane X receptor (PXR) small molecule agonists, qHTS assay (AID 1346982); further: nearly all actives have a fitted effect of over 35% in size; further: potency means the concentration at half of the fitted maximal effect
Method in brief: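 Agonist mode: luminescence from ONE-Glo after 24 h compound exposure at 37C in HepG2 cells carrying hPXR-responsive CYP3A4 luciferase, plated in charcoal-stripped serum medium 5 h beforehand.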

[15] = molecular target: Acetylcholinesterase (Homo sapiens) (UniProt P22303); test: Acetylcholinesterase (AChE) small molecule antagonists: enzyme-based qHTS assay (AID 1347397; calls by dose curve; further: nearly all actives have a fitted effect of over 55% in size; further: potency means the concentration at half of the fitted maximal effect); settings: Potency: AChE enzyme activity inhibition
Method in brief: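 Tox21 library chemicals are tested in qHTS format against recombinant human AChE. The enzyme, dispensed at 50 mU/mL, sits with compound for 30 min at room temperature. A DTNB–acetylthiocholine cocktail follows, and colour is read after 10 min.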

[16] = Caspase-3/7 induction in CHO-K1 cells by small molecules, qHTS cell viability counter screen (AID 1346979); further: nearly all actives have a fitted effect of over 35% in size
Method in brief: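 Wild-type CHO-K1 cells were seeded at 1,500 per well, rested 5hr at 37 C, then exposed to compounds in DMSO. After 16hr, CellTiter-Fluor reagent was added and fluorescence read 1hr later as the viability measure.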

[17] = molecular target: Nuclear receptor subfamily 1 group I member 2 (Rattus norvegicus) (UniProt Q9R1A7); test: Rat pregnane X receptor (rPXR) activation by small molecules, qHTS assay (AID 1346983); settings: rPXR luciferase reporter cells, One-Glo luminescence, 24 h; stronger effect = higher value; further: nearly all actives have a fitted effect of over 20% in size
Method in brief: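 Cell-based rPXR luciferase reporter assay, 2,000 cells per well, rested 5hr at 37 C before compound addition in DMSO, then 24 hr at 37 C. One-Glo reagent was added and luminescence read after 30 min at room temperature.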

[18] = molecular target: Nuclear receptor subfamily 1 group I member 2 (Homo sapiens) (UniProt O75469); test: CYP3A4 induction through human pregnane X receptor (PXR) by small molecules, qHTS assay (AID 1346984); further: nearly all actives have a fitted effect of over 40% in size
Method in brief: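 Read-out is luminescence after One-Glo addition, following a 3 hr, 37C incubation with Luciferin-IPA CYP3A4 substrate (3uM final). Before that, compounds were on DPX-2 cells (HepG2 co-transfected with PXR element plus CYP3A4-promoter luciferase) for 24 hr at 37C.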

[19] = molecular target: Nuclear receptor subfamily 1 group I member 2 (Homo sapiens) (UniProt O75469); test: Human pregnane X receptor (PXR) activation by small molecules, qHTS assay (AID 1346985); further: nearly all actives have a fitted effect of over 40% in size
Method in brief: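 DPX-2 cells (HepG2 co-transfected with a PXR response element and a CYP3A4-promoter luciferase construct) were seeded at 2,000 per well, rested 5 hr at 37C, then exposed to DMSO-dissolved compounds for 24 hr. Activation was read as luciferase luminescence.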

[20] = molecular target: Acetylcholinesterase (Homo sapiens) (UniProt P22303); test: Acetylcholinesterase (AChE) small molecule antagonists: colormetric cell-based qHTS assay (AID 1347395; calls by dose curve; further: nearly all actives have a fitted effect of over 30% in size; further: potency means the concentration at half of the fitted maximal effect)
Method in brief: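 SH-SY5Y cells, plated overnight at 37 C, were exposed to compounds for 30 min at 37 C and 5% CO2. Acetylthiocholine plus DTNB was then added, and thiocholine from endogenous AChE was quantified colorimetrically after 90 min at 37 C.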

Sequence of Thyrotropin-releasing hormone receptor (Homo sapiens) (P34981 whole entry, looked up): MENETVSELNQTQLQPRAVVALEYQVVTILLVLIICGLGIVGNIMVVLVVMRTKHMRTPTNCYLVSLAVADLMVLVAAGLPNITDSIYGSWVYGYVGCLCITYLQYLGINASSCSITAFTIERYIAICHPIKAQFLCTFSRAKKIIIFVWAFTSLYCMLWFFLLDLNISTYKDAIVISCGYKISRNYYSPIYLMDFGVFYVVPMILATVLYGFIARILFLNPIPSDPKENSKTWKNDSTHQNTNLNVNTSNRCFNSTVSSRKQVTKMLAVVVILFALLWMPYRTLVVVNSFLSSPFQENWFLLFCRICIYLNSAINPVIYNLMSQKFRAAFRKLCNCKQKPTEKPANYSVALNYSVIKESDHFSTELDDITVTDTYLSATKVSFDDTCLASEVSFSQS
Sequence of Acetylcholinesterase (Homo sapiens) (P22303 whole entry, looked up): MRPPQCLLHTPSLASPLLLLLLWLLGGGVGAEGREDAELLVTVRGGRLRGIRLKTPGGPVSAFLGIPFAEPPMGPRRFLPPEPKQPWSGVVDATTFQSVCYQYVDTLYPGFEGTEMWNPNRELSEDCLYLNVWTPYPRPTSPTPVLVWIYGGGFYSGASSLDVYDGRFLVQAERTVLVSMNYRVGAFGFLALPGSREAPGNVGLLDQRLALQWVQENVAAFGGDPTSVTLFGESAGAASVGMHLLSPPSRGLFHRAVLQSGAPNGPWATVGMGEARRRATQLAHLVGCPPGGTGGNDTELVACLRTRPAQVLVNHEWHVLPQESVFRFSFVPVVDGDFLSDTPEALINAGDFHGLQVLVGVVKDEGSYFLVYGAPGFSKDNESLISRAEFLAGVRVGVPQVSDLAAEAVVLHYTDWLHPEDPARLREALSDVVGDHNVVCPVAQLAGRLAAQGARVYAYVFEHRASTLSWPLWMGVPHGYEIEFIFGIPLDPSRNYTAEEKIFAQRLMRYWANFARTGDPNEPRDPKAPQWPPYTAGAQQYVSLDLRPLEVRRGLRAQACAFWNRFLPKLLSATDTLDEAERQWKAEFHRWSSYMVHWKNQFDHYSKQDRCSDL
Sequence of Progesterone receptor (Homo sapiens) (P06401 whole entry, looked up): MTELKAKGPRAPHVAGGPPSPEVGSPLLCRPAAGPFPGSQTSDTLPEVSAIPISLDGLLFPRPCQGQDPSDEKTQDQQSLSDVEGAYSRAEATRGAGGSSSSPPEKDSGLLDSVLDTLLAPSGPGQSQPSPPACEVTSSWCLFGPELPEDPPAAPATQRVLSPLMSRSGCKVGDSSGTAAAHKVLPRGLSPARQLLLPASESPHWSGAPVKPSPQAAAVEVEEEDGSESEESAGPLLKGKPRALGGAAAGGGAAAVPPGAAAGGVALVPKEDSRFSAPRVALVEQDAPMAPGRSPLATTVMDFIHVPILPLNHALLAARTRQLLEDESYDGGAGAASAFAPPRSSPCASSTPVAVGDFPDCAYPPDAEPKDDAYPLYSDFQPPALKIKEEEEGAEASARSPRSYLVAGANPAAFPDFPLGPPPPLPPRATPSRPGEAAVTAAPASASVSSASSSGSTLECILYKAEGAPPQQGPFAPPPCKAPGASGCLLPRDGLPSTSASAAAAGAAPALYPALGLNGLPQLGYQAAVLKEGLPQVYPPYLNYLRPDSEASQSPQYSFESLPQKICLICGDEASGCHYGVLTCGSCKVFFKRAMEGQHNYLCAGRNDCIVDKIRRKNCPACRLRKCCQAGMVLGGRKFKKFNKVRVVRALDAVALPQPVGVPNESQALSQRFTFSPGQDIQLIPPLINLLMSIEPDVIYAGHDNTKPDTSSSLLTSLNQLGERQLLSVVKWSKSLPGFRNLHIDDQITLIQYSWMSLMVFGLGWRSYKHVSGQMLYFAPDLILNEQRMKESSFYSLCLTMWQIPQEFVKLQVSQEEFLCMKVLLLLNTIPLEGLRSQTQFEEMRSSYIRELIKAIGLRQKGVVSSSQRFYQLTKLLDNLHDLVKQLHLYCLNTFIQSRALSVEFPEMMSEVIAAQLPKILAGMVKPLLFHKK
Sequence of Nuclear receptor subfamily 1 group I member 2 (Homo sapiens) (O75469 whole entry, looked up): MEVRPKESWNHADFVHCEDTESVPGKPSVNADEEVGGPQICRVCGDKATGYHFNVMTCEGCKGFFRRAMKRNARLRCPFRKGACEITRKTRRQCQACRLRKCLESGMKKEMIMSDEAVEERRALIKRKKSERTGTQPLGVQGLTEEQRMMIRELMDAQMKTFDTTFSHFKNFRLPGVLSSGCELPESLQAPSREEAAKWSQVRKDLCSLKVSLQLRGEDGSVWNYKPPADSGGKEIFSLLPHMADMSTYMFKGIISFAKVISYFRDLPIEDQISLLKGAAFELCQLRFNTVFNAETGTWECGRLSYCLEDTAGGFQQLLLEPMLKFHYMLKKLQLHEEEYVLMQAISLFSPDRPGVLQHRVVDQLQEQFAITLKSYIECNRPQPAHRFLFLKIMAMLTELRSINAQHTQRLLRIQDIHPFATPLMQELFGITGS
Sequence of Nuclear receptor subfamily 1 group I member 2 (Rattus norvegicus) (Q9R1A7 whole entry, looked up): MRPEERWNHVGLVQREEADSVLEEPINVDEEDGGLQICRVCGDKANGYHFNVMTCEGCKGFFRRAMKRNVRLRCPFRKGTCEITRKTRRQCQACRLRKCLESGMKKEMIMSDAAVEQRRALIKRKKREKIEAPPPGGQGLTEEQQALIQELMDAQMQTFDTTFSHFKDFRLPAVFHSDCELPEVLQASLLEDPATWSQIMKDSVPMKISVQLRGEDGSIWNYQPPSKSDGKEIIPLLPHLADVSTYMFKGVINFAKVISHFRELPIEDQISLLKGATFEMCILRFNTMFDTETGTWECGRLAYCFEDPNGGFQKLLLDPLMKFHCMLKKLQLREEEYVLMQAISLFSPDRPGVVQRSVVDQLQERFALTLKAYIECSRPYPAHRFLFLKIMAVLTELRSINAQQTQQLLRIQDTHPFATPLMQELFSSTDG

Structure (SMILES)	Potency [1]	Potency [2]	Potency [3]	Potency [4]	Potency [5]	Potency [6]	Potency [7]	Potency [8]	outcome [9]	Potency [10]	Potency [11]	Potency [12]	Potency [13]	Potency [14]	Potency [15]	Potency [16]	max activation [17]	Potency [18]	outcome [19]	Potency [20]
CCCCSP(=O)(SCCCC)SCCCC	inactive	23.8 µM (active) and 24.3 µM (active)	inactive	inactive	inactive	inactive	inactive	inactive	inactive	inactive	inactive	inactive	inactive	23.8 µM (active)	inactive					
O=[N+]([O-])/N=C1\NCCN1Cc1ccc(Cl)nc1	inactive	inactive	inactive	inactive	inactive	inactive	inactive	inactive	inactive	inactive	inactive	inactive	inactive	inactive	inactive	inactive	-0.749% (inactive)	inactive	inactive	inactive
Cc1ccc([N+](=O)[O-])cc1	inactive	inactive	inactive	inactive	inactive	inactive	inactive	inactive	inactive	inactive	inactive	inactive	inactive	inactive	inactive					inactive
O=NN(c1ccccc1)c1ccccc1	inactive	inactive	inactive	inactive	inactive	inactive	inactive	inactive	inactive	inactive	inactive	inactive	inactive	inactive	inactive	inactive				inactive
CCOS(=O)(=O)OCC	inactive	inactive	inactive	inactive	inactive	inactive	inactive	inactive	inactive	inactive	inactive	inactive	inactive	inactive	inactive					5.03 µM (active) and inactive
CNC(=S)S	inactive	inactive	inactive	inactive	inactive	inactive	inactive	inactive	inactive	inactive	inactive	inactive	inactive	inactive	inactive					inactive
Nc1ccc2ccccc2c1	inactive	inactive	inactive	inactive	inactive	inactive	inactive	inactive	inactive	inactive	inactive	inactive	inactive	46.9 µM (active) and 43.3 µM (active)	inactive	inactive				inactive
CC(C)COC(=O)c1ccccc1C(=O)OCC(C)C	inactive	inactive	inactive	inactive	inactive	inactive	inactive	inactive	inactive	inactive	inactive	inactive	inactive	inactive	inactive	inactive				inactive
C=C(C)C#N	inactive	inactive	inactive	inactive	inactive	inactive	inactive	inactive	inactive	inactive	inactive	inactive	inactive	inactive	inactive	inactive				inactive
C[N+](C)(C)C	inactive	inactive	inactive	inactive	inactive	inactive	inactive	inactive	inactive	inactive	inactive	inactive	inactive	inactive	inactive					inactive
CCCCCCCCCCCCCl	inactive	inactive	inactive	inactive	inactive	inactive	inactive	inactive	inactive	inactive	inactive	inactive	inactive	inactive	inactive					inactive
CCNCC	inactive	inactive	inactive	inactive	inactive	inactive	inactive	inactive	inactive	inactive	inactive	inactive	inactive	inactive						
C=CC(Cl)CCl (configuration not stated)	inactive	inactive	inactive	inactive	inactive	inactive	inactive	inactive	inactive	inactive	inactive	inactive	inactive	inactive	inactive	inactive				inactive
O=NN1CCOCC1	inactive	inactive	inactive	inactive	inactive	inactive	inactive	inactive	inactive	inactive	inactive	inactive	inactive	inactive	inactive	inactive				inactive
CC(C)Nc1nc(Cl)nc(NC(C)C)n1	inactive	inactive	inactive	inactive	inactive	inactive	inactive	inactive	inactive	inactive	inactive	inactive	inactive	54.4 µM (active) and 24.3 µM (active)	inactive and 71 µM (active)					inactive and 31.7 µM (active)

Reference: PubChem BioAssay (Tox21)
